# Source: PubChem (Broad Institute)
# NOMO-1 viab = STK33 inhibitor candidate reducing NOMO-1 cell viability; NOMO-1 AML viability, CellTiter-Glo luminescence, 72 h; inhibition, % (concentration not given with the values); 37,000 tested, 7.5% active; AID 2330; in the data active means inhibition above about 80%; inconclusive means no clear call, values can overlap the other calls
# PD-1 reversal = reversal of PD-1 mediated T-cell inhibition; activation, % (concentration not given with the values); AID 2316; 29,000 tested, under 10 active; primary human CD4 T cells, PD-L1 beads, CellTiter-Glo 96 h; call rule not given here;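 further: 0% = median vehicle wells and 100% = positive control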
# ROS inducer = raises reactive oxygen species in U2OS cancer cells; U2OS ROS induction, H2DCF-DA fluorescence; ROS induction (% of piperlongumine), % at 10 µM; 46,000 tested, 2% active; AID 624156; in the data active means ROS induction above about 79%, passing the limit was not always enough; inconclusive means no clear call, values can overlap the other calls;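 further: 0% = DMSO vehicle median and 100% = reference compound median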
# An asterisk follows results filed as active; ? = inconclusive; . = no result given. Only a selection was taken, and hits are over-represented in it overall.
SMILES,NOMO-1 viab,PD-1 reversal,ROS inducer
COc1ccc(S(=O)(=O)N(C)C[C@@H]2OCCCC[C@@H](C)Oc3ccc(NS(=O)(=O)c4ccccc4)cc3C(=O)N([C@H](C)CO)C[C@@H]2C)cc1,30,-4,?
CCc1ccc(NC(=O)Cn2cc3c(n2)CCCC3)cc1,.,.,-12
C[C@@H]1CN([C@@H](C)CO)C(=O)c2cc(NC(=O)Nc3ccc(C(F)(F)F)cc3)ccc2O[C@H]1CN(C)C(=O)Nc1ccc(C(F)(F)F)cc1,105*,-7,35
Cc1ccc(S(=O)(=O)N(C)C[C@H]2Oc3ccc(NC(=O)Nc4ccc5c(c4)OCO5)cc3CC(=O)N([C@@H](C)CO)C[C@@H]2C)cc1,23,-1,-6
COc1ccc(CC(=O)Nc2ccc(NC(=O)c3ccco3)cc2)cc1OC,114*,-7,10
C[C@@H]1CN([C@H](C)CO)C(=O)c2cc(NC(=O)CCCCCC(=O)Nc3ccccc3N)ccc2O[C@H]1CN(C)C(=O)Nc1ccc(F)cc1,-10,1,2
C[C@@H]1CN([C@@H](C)CO)C(=O)c2cc(NC(=O)Nc3ccc(C(F)(F)F)cc3)ccc2O[C@@H]1CN(C)C(=O)Nc1ccc(C(F)(F)F)cc1,114*,-6,27
COc1ccc(-c2csc(-c3c(C)noc3N(C(C)=O)C(C)=O)n2)cc1,.,.,13
C[C@@H]1CN([C@H](C)CO)C(=O)Cc2cc(NS(=O)(=O)c3ccc(F)cc3)ccc2O[C@@H]1CN(C)Cc1ccc(-c2ccccc2)cc1,?,-2,107*
C[C@H](CO)N1C[C@H](C)[C@H](CN(C)Cc2ccc(-c3ccccc3)cc2)Oc2ccc(NC(=O)Nc3ccc(C(F)(F)F)cc3)cc2CC1=O,126*,-3,6
COc1ccccc1NC(=O)CC(c1ccccc1)c1ccc(C)cc1O (centres undefined),.,.,9
C[C@@H]1CN([C@H](C)CO)C(=O)c2cccc(NS(=O)(=O)c3cccs3)c2O[C@@H]1CN(C)Cc1ccc(C(=O)Nc2ccccc2N)cc1,138*,-1,22
COc1ccc(S(=O)(=O)N(C)C[C@H]2Oc3c(NC(=O)CCCCCC(=O)Nc4ccccc4N)cccc3C(=O)N([C@H](C)CO)C[C@@H]2C)cc1,45,-2,12
O=c1nc2c(-c3ccc(Cl)cc3)n[nH]n2c2ccccc12,.,.,-7
C[C@H](CO)N1C[C@H](C)[C@H](CN(C)C(=O)Nc2ccc(C(F)(F)F)cc2)Oc2ccc(NC(=O)Nc3ccc(F)cc3)cc2C1=O,104*,-5,96*
O=C(Nc1ccc(-c2nc3ccccc3s2)cc1)Nc1cc(F)cc2c1OCOC2,.,.,-2
COc1ccc(C(=O)CC2(O)C(=O)N(Cc3ccc(C)cc3)c3ccc(Cl)cc32)cc1[N+](=O)[O-] (centres undefined),124*,-13,70
O=C(Cn1nc(-c2ccccc2)ccc1=O)NCc1cccs1,.,.,-10
COc1ccc(S(=O)(=O)Nc2ccc3c(c2)CC(=O)N([C@@H](C)CO)C[C@@H](C)[C@@H](CN(C)Cc2ccc(Cl)c(Cl)c2)O3)cc1,107*,.,18
C[C@@H]1CN([C@@H](C)CO)C(=O)c2cccc(NC(=O)c3ccncc3)c2O[C@@H]1CN(C)Cc1ccc(Oc2ccccc2)cc1,9,0,3
CSc1nc2sc3c(c2c2nnc(SCC(=O)Nc4ccccc4)n12)CCC3,129*,-4,58
CCOC(=O)c1nnn2c1nc(Sc1nc3ccccc3o1)c1ccccc12,116*,-5,108*
Cc1ccc(Cl)cc1N1CCN(C(=O)c2ccccc2N(Cc2ccccc2)S(C)(=O)=O)CC1,.,.,-9
COc1ccc(-c2coc3c(C)c4oc(=O)c5c(c4cc23)CCCC5)cc1F,.,.,-10
Cc1ccc(S(=O)(=O)NC2c3ccccc3Oc3ccccc32)cc1,.,.,1
CC(NCc1ccc(C(=O)O)s1)c1ccccc1 (centres undefined),.,.,-8
COc1ccc(NC(=O)NCC(C)CSc2ccc(Cl)cc2)c(OC)c1 (centres undefined),.,.,-5
CCN(CC)S(=O)(=O)c1ccc(Cl)c(C(=O)N2c3ccccc3Sc3ccccc32)c1,.,.,44
CC(C)NC(=O)N(C)C[C@H]1Oc2c(NC(=O)c3ccncc3)cccc2C(=O)N([C@H](C)CO)C[C@H]1C,13,0,-6
